Structures are written as SMILES. Unmarked numbers belong to inactive results. Results filed as inconclusive are left out. Calls of active or inactive are those of the source. Unless noted, calls come from the whole dose curve; as a rule, active = well fitted curve in the direction sought with a large enough effect in the repeat runs; inconclusive = weak or mixed curves; inactive = no such curve, though single readings can be large; an effect the other way counts as inactive or inconclusive.

Assay [1] in a line: qHTS assay for identifying genotoxic compounds that show differential cytotoxicity against isogenic chicken DT40 cell lines with known DNA damage response pathways - wild type cell line (AID 743012). Note: nearly all actives have a fitted effect of over 60% in size. Note: potency is the fitted concentration of half-maximal effect. An outline of the steps: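 Cells (DT40 wild type, 300/well) are treated with DMSO-dissolved compounds after a ~0.5 h pre-incubation and kept 40 h at 37 C/5% CO2. Viability is then measured by CellTiter-Glo luminescence following 30 min at room temperature.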

The nature of assay [2]: qHTS assay for identifying genotoxic compounds that show differential cytotoxicity against isogenic chicken DT40 cell lines with known DNA damage response pathways - Rev3 mutant cell line (AID 743014). Note: nearly all actives have a fitted effect of over 55% in size. Note: potency is the fitted concentration of half-maximal effect.
Assay [3] can be described thus: qHTS assay for identifying genotoxic compounds that show differential cytotoxicity against isogenic chicken DT40 cell lines with known DNA damage response pathways - Rad54/Ku70 mutant cell line (AID 743015). Note: nearly all actives have a fitted effect of over 60% in size. Note: potency is the fitted concentration of half-maximal effect.
A short description of assay [4]: qHTS assay to identify small molecule antagonists of the androgen receptor (AR) signaling pathway - cell viability counter screen (AID 743033; note: nearly all actives have a fitted effect of over 45% in size).
Assay [5] can be described thus: qHTS assay to identify small molecule antagonists of the androgen receptor (AR) signaling pathway using the MDA cell line - cell viability counter screen (AID 743041; note: nearly all actives have a fitted effect of over 45% in size). An outline of the steps:
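R1881-driven MDA-kb2 AR-luc cells, 3,000/well, were dosed with library compounds for 16 h; cell health came from CellTiter-Fluor fluorescence in the reporter wells.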

Assay [6] is described as follows: qHTS assay to identify small molecule antagonists of the glucocorticoid receptor (GR) signaling pathway - cell viability counter screen (AID 720693). Note: nearly all actives have a fitted effect of over 55% in size.
The target in assay [7] is Androgen receptor (Homo sapiens) (UniProt P10275). The experiment in a line: qHTS assay to identify small molecule agonists of the androgen receptor (AR) signaling pathway using the MDA cell line (AID 743040; note: nearly all actives have a fitted effect of over 20% in size). A digest of the protocol:
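After a 5 h incubation at 37C and 0% CO2, MDA-kb2 reporter cells were dosed with compounds in DMSO and kept 16 h under the same conditions. Luciferase activity was then read as luminescence with ONE-Glo.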

The target is the same in assay [8]. The experiment in a line: qHTS assay to identify small molecule antagonists of the androgen receptor (AR) signaling pathway using the MDA cell line (AID 743042; note: nearly all actives have a fitted effect of over 55% in size). A digest of the protocol:
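Antagonist mode: compounds plus R1881 agonist added to MDA-kb2 AR-luc cells, incubated 16 h at 37C. Luciferase reporter luminescence quantified, with multiplexed CellTiter-Fluor readout for cell viability.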

For assay [9] the target is unchanged. The experiment in a line: qHTS assay to identify small molecule agonists of the androgen receptor (AR) signaling pathway (AID 743036; active = well fitted activation curve with a large enough effect in the signal ratio in the repeat runs, with a control signal flat, not every such curve was filed as active; the % refers to the signal ratio). An outline of the steps:
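Reporter line: GeneBLAzer AR-UAS-bla-GripTite (HEK293). Steps: plate cells, 4 h rest, add compounds, 16 h at 37C, add LiveBLAzer B/G substrate, 2 h at RT, read fluorescence.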

For assay [10] the target is unchanged. The experiment in a line: qHTS assay to identify small molecule antagonists of the androgen receptor (AR) signaling pathway (AID 743035; active = well fitted inhibition curve with a large enough effect in the signal ratio in the repeat runs, not every such curve was filed as active; the % refers to the signal ratio). An outline of the steps:
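Antagonism is scored as loss of R1881-driven beta-lactamase reporter expression in HEK293 cells carrying the reporter under a UAS element, after 16 h co-treatment at 37C and a 2 h room-temperature FRET substrate read.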
% is set by controls: 0 for no effect and ±100 for the full control effect.

Chain of Androgen receptor (Homo sapiens) (P10275 whole entry, looked up): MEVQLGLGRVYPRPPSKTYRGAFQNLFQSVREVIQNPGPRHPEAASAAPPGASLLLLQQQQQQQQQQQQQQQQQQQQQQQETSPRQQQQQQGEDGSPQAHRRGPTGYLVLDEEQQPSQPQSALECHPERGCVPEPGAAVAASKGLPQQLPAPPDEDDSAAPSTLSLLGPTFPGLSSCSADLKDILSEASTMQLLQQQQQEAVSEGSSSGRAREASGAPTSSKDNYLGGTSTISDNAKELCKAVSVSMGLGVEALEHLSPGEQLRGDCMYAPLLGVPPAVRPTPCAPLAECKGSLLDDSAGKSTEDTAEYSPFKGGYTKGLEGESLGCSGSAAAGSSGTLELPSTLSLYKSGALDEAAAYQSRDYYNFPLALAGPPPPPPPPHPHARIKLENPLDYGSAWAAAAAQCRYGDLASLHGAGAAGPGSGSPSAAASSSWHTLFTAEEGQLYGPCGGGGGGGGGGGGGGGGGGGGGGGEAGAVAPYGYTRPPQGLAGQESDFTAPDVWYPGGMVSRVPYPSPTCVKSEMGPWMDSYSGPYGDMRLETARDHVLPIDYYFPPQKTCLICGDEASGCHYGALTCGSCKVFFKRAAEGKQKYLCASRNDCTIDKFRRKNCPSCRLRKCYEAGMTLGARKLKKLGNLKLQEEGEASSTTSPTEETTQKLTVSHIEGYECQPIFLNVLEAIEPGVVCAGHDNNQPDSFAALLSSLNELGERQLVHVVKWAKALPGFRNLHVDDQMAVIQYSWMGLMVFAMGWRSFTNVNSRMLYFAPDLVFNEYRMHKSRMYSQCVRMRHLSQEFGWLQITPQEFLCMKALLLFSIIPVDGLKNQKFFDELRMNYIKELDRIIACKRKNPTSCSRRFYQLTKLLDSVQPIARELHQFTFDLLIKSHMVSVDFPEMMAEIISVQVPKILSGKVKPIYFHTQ

With `CNc1ccccc1`, the Potency result in [1], in assay [2], in [3], in assay [4] and in [5] was “inactive” in each case.

Consider `O=C1CCCN1CCO`, for which the Potency entry in [6] and in [5] was “inactive” in each case. Besides, the Potency in assay [2] is 54.5 µM (active).

Consider `C=C(C)C(=O)OCCCCCCCCCCOC(=O)C(=C)C`, for which the Potency result in assay [6], in [4] and in [5] was “inactive” throughout. The Potency in assay [2] is 30.6 µM (active).

Turning to `Clc1ccccc1-c1nc(-c2ccncc2)no1`, the Potency result in [6], in assay [2], in assay [4] and in assay [5] was “inactive” each time.

In the case of `C[C@]12CCC(=O)C=C1[C@@H]1C[C@@H]1[C@H]1[C@@H]3[C@@H]4C[C@@H]4[C@@]4(CCC(=O)O4)[C@@]3(C)CC[C@@H]12`, the results for the Potency in assay [1] and in assay [2] were 9.44 µM (active) and 11.9 µM (active), respectively. Moreover, the Potency entry in assay [4] and in [5] was “inactive” each time.

Regarding `S=c1[nH][nH]c(=S)s1`, the Potency result in [6], in assay [2] and in assay [5] was “inactive” in each case.

In the case of `O=C(O)c1ccccc1[N+](=O)[O-]`, the Potency result in assay [1], in assay [2], in [3], in assay [4] and in assay [5] was “inactive” in each case.

For `Oc1ccc(Oc2ccccc2)cc1`, the Potency in [1] is 20.6 µM (active); in [2], 23.1 µM (active); in [3], 36.6 µM (active). Besides, the Potency entry in assay [5] is “inactive”.

Consider `CO[C@@H]1COCC[C@@H]1N[C@@H]1CC[C@@](C(=O)N2CCc3ncc(C(F)(F)F)cc3C2)(C(C)C)C1`, for which the Potency result in [6], in assay [4] and in assay [5] was “inactive” each time.

For `O=C(N[C@@H](Cc1ccccc1)[C@@H](O)C(=O)N1C[C@@H](O)[C@@H](O)C1)c1cc2cc(Cl)ccc2[nH]1`, the Potency result in assay [6] and in [5] was “inactive” throughout.

Regarding `O=c1[nH][nH]c2ccccc12`, the Potency result in assay [6], in assay [3], in assay [5] and in assay [8] was “inactive” each time. In addition, the call in assay [7] was inactive.

For the molecule `COC=O`, the viability change, negative = cytotoxic in [6] is -0.963% [at 7.04 µM]; in [5] it was 12.8% [at 8.47 µM]. Also, the Potency in [2] is 4.48 µM (active). In addition, the activity change, negative = cytotoxicity in assay [4] was -27.8% [at 7.04 µM].

With `CCCCCCCCNC`, the Potency result in assay [1], in assay [2], in [3], in assay [4] and in assay [5] was “inactive” throughout.

Turning to `O=C(O)c1ccc2c(c1)nc(C(=O)NC1CCN(C3CC3)CC1)n2Cc1cc(-c2ccc(Cl)s2)on1`, the Potency result in [6], in assay [2], in assay [4] and in assay [5] was “inactive” in each case.

Consider `CCN(CCCCOC(=O)c1ccc(OC)c(OC)c1)C(C)Cc1ccc(OC)cc1` (stereo not given), for which the Potency entry in assay [6], in assay [3], in assay [4] and in [5] was “inactive” each time.

In the case of `CC(C)(C(=O)O)c1ccc(C(O)CCCN2CCC(C(O)(c3ccccc3)c3ccccc3)CC2)cc1` (stereo not given), the Potency result in assay [6], in assay [4] and in assay [5] was “inactive” each time.

As for `COc1ccc(C(=O)Nc2ccccc2)cc1[N+](=O)[O-]`, the Potency entry in [6], in assay [4] and in assay [5] was “inactive” throughout.

Take `C[C@H](CN1CCCC1)C(=O)c1ccc(C(F)(F)F)cc1`: the Potency in assay [1] is 6.68 µM (active); in assay [2] it was 10.6 µM (active); in [3], 8.41 µM (active). The Potency entry in assay [4] and in assay [5] was “inactive” throughout.

Take `NCCOCCOCCN`: the Potency in assay [1], in assay [2] and in assay [3] was 24.3 µM (active) throughout. Also, the molecule was classed as inactive in assay [7].

In the case of `O=Cc1ccc([N+](=O)[O-])cc1`, the Potency result in assay [6], in [4] and in assay [5] was “inactive” throughout. In [3], the Potency was 48.9 µM (active).

For the molecule `CCCCOC(=O)C(C)Oc1ccc(Oc2ccc(C(F)(F)F)cn2)cc1` (stereo not given), the Potency result in assay [6], in [4] and in [5] was “inactive” in each case.

`COC(=O)Cc1cccc2ccccc12`: the Potency result in assay [6], in [5] and in assay [8] was “inactive” each time. In addition, the Potency in assay [2] is 54.5 µM (active). Besides, the result in [9] and in assay [7] was inactive.

As for `O=C(Nc1ccc2c(c1)Cc1ccccc1-2)C(F)(F)F`, the Potency result in assay [6], in assay [4] and in [5] was “inactive” in each case. Moreover, the Potency in assay [3] was 54.5 µM (active).

Regarding `COC(=O)/C=C/C(C)=C\C=C\C(C)=C\C=C\C=C(C)\C=C\C=C(C)\C=C\C(=O)O`, the Potency entry in [6], in [10], in [5] and in assay [8] was “inactive” each time. Besides, the Potency in assay [2] is 54.5 µM (active). The outcome in assay [9] and in assay [7] was inactive.

With `CC(C)=CCCC(C)C=O` (stereo not given), the Potency entry in assay [6], in [4] and in assay [5] was “inactive” throughout. Moreover, the Potency in [3] is 61.1 µM (active).

Consider `N#C[C@@H]1CC(F)(F)CN1C(=O)CNC1CC2CCC(C1)N2c1ncccn1` (stereo not given in full), for which the Potency result in assay [6], in assay [4], in [10], in assay [5] and in [8] was “inactive” throughout. The molecule was called inactive in assay [9] and in assay [7].

For the molecule `CC1(C)[C@@H]2CC[C@]3(C2)[C@@H]1C(=O)CCC3(C)C`, the Potency entry in assay [6], in assay [10], in assay [5] and in assay [8] was “inactive” in each case. In addition, the result in assay [9] and in assay [7] was inactive.

As for `O=C(OCCOCCOCCOC(=O)c1ccccc1)c1ccccc1`, the Potency entry in assay [6] and in assay [5] was “inactive” each time.

For `CC(C)=CCC/C(C)=C/C=N/O`, the Potency result in [6], in assay [4] and in assay [5] was “inactive” throughout.

Source of the values: PubChem BioAssay (Tox21).
